High-throughput results: PubChem BioAssay, National Center for Advancing Translational Sciences (NCATS)
TDP1 cell CPT = DT40-hTDP1 cell growth loss with CPT | Potency, µM (highest dose often 46.2 µM), for the others: top-dose activity change, negative = growth inhibition, actives largely listed as inhibitors | chicken DT40 Tdp1-/-;hTDP1 cells + 20 nM CPT, ATP luminescence, 48 h | 12% of 420,000 active; further: nearly all actives have a fitted effect of over 55% in size
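Chicken DT40 Tdp1-/- cells complemented with human TDP1, 400 cells/well, exposed to compounds plus 20 nM camptothecin for at least 48 h at 37 C; viability read as ATP content by CellTiter-Glo luminescence.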
KB-3-1 cytotox = kills parental KB-3-1 adenocarcinoma cells. KB-3-1 viability, CellTiter-Glo ATP luminescence, 72 h. 1.4% of 400,000 active. Potency, µM (highest dose often 46.1 µM), hits mostly cytotoxic; further: nearly all actives have a fitted effect of over 60% in size
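Using CellTiter-Glo luminescence, growth of non-resistant KB-3-1 adenocarcinoma cells is assessed 72 h after pin-tool compound addition at 37 °C. Normalized responses across the concentration series yield fitted curves.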
TDP1 cell noCPT = qHTS for Inhibitors of human tyrosyl-DNA phosphodiesterase 1 (TDP1): qHTS in cells in absence of CPT. DT40 Tdp1-/- hTDP1 cells, no CPT, ATP luminescence, 48 h. Potency, µM (titrated, usually from 46.2 µM), inactives show at the highest dose activity change, negative = growth inhibition, actives largely listed as inhibitors. 15% of 420,000 active. AID 686978, 2013; further: nearly all actives have a fitted effect of over 55% in size
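Growth kinetics read by CellTiter-Glo luminescence after ≥48 hr at 37 °C. Cells: DT40 Tdp1-/- stably carrying human TDP1, 400 per well, compound exposure in the absence of CPT (DMSO vehicle).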
HT1080 IDH1KD tx = toxicity to HT-1080 IDH1 knockdown cells (counter line); HT-1080 IDH1 knockdown viability, ATP luminescence, 48 h; Potency, µM (series often up to 46.1 µM), without a hit: at the top dose activity, negative = toxicity, most hits filed as cytotoxic; 2% of 360,000 active; AID 686971;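 further: 0% = DMSO wells and -100% = cell-free medium wells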
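HT-1080-IDH1KD cells (IDH1 knocked down), 750/well in RPMI with 5% FBS, treated with compound 48 h at 37 degrees C. Viability by CellTiter-Glo luminescence, normalised to DMSO and no-cell wells; concentration-response curves classed.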
HT1080-NT tox = kills 2HG-producing HT-1080-NT fibrosarcoma cells. Potency, µM (top dose mostly 46.1 µM), for inactives: at the highest dose activity, negative = less viability, usual class: cytotoxic. 1.6% of 360,000 active. HT-1080-NT fibrosarcoma viability, CellTiter-Glo ATP luminescence, 48 h. AID 686970;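 further: NT is the 2HG producing partner of a matched IDH1 knockdown line; 0% = DMSO-treated cells and -100% = media-only wells without cells; nearly all actives have a fitted effect of over 55% in size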
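Luminescent CellTiter-Glo readout after 48 hours of compound exposure at 37 degrees C defined viability of HT-1080-NT cells. Activity was normalized to DMSO wells and cell-free media wells; concentration-response curves were fitted and assigned curve classes.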
KB-V1 cytotox = KB-V1 MDR subline cytotoxicity; KB-V1 MDR cells viability, CellTiter-Glo, 72 h; Potency, µM (titrated, usually from 46.1 µM), hits mostly cytotoxic; 3.4% of 400,000 active; further: nearly all actives have a fitted effect of over 60% in size
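Luminescent ATP read-out (CellTiter-Glo, 10 min) measures survival of drug-selected KB-V1 MDR cells after 72 h, 37 degrees C compound exposure. Medium: phenol-red-free DMEM, 10% FBS. Values from fitted concentration-response curves.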
The depositor's hits bear a star; i = inactive; ? = inconclusive; / = not tested or not shown; [ ] = another dose, or the depositor's remark. In the library only some 19% were active in any assay of this set; here they are far more common. The call rests on the fitted dose curve; in most records, active means well fitted curve in the direction sought with a large enough effect; inconclusive means small, poorly fitted or top-dose-only effect, or another doubt; inactive means no such curve, though single readings can be large; an effect the other way counts as inactive or inconclusive. Unless noted, on the % scale 0 is the no-effect control and ±100 the full control effect; potency means the concentration at half of the fitted maximal effect.

SMILES	TDP1 cell CPT	KB-3-1 cytotox	TDP1 cell noCPT	HT1080 IDH1KD tx	HT1080-NT tox	KB-V1 cytotox
O=c1nc(N/N=C/c2ccccn2)cn[nH]1	5.2µM*	?	5.2µM*	?	?	i
O=C(c1cccs1)N1CCC(Cc2ccccc2)CC1	7%	i	?	8%	7%	i
COC(=O)[C@]12CCCCC=C1N(CCC1=CCCCC1)C(=O)[C@H](CC(=O)NCCCCc1ccccc1)C2	?	?	18µM*	?	?	i
COc1ccc(/C=C2/C(=O)ON=C2C)cc1Br	?	i	?	3%	-4%	i
CCOc1ccc(S(=O)(=O)NCCc2sc3nc(-c4ccc(F)cc4)nn3c2C)cc1	?	/	15µM*	/	/	/
O=[N+]([O-])c1ccc(-c2ccc(/C=N/O)o2)cc1	-22%	i	?	-8%	-5%	i
CN(Cc1ccc(F)cc1)S(=O)(=O)c1nnc(NC(=O)c2ccccc2Cl)s1	?	i	?	/	/	i
CCOc1ccc(NC(=O)c2ccc3c(c2)CCN3S(=O)(=O)c2ccc(Cl)cc2)cc1	-23%	i	?	/	/	i
O=C(NC(Cc1ccccc1)c1nc2ccccc2[nH]1)c1cccc([N+](=O)[O-])c1 (stereo unspecified)	21µM*	i	?	-15%	-8%	?
O=C(/C=C/c1c(Cl)nc2ccccn12)N1CCN(c2ccccc2F)CC1	-19%	i	23µM*	-3%	16%	i
COc1cccc(NC(=O)CN(c2ccccc2OC)S(=O)(=O)c2cccs2)c1	?	i	21µM*	-10%	0%	i
CC(C)CCNC(=O)CNC(=O)c1cccs1	-6%	?	3%	4%	2%	i
COc1cccc(CNCc2ccccn2)c1OC	-22%	i	18µM*	3%[9.24 µM]	-5%	i
COc1cccc(C(C(=O)NCc2ccccc2)N2CCN(CCN3CCOCC3)CC2)c1OC (stereo unspecified)	-6%	i	-3%	17%	-1%	i
CCOc1c(CC2C(=O)Nc3ccc(Br)cc32)cccc1OC (stereo unspecified)	?	i	16µM*	/	/	i
COc1cc2nc(C3CC3)n(NC(=O)c3ccc(F)cc3)c(=O)c2cc1OC	-24%	i	0%	2%	4%	?
CCCCc1ccc(NC(=O)CSc2nc3ncccc3[nH]2)cc1	2.6µM*	i	1.2µM*	0%	7%	i
COc1cc(CNc2ncnc3c2ncn3[C@H]2CN(Cc3cc(OC)c(OC)c(OC)c3)C[C@@H](CO)O2)cc(OC)c1OC	-24%	i	-25%	14%	28%	i
Cc1cc(-c2ccc(C)c(S(=O)(=O)NCc3cccs3)c2)on1	12µM*	?	15µM*	/	/	?
COCCNC(=O)CN1C(=O)COc2ccc(S(=O)(=O)N3CC(C)CC(C)C3)cc21 (stereo unspecified)	6%	i	-2%	4%	-15%	i
COc1ccc(Cn2nnnc2C(C(C)C)N2CCN(c3ccccc3OC)CC2)cc1 (stereo unspecified)	29µM*	18µM*	23µM*	-1%[9.24 µM]	-18%	?
Cc1ccc(NC(=O)Cc2ccsc2)cc1Cl	?	i	-29%	0%	9%	i
CCc1ccc(OC(=O)/C=C/c2ccco2)cc1	-4%	i	14%	1%	0%	i
CCn1c(=O)c(CCC(=O)N2CCN(c3ccccn3)CC2)c(C)c2c(C)nn(-c3cccc(C)c3)c21	15µM*	i	?	12%	15%	i
O=C(NCc1ccccc1)C1c2ccccc2OCC(=O)N1CCc1c[nH]c2ccccc12 (stereo unspecified)	-28%	i	?	5%	13%	i
SMILES	TDP1 cell CPT	KB-3-1 cytotox	TDP1 cell noCPT	HT1080 IDH1KD tx	HT1080-NT tox	KB-V1 cytotox
COc1ccc(-c2cn3c(C)c(C(=O)Nc4cccc(C)n4)sc3n2)cc1	?	i	23µM*	-10%	-18%	21µM*
Cn1c(CCN2CCCCC2)nc2cc(NS(=O)(=O)c3ccccc3)ccc21	?	i	?	?	-26%	i
Cc1ccc(CN2CCN(Cc3cccc(-n4cccn4)c3)CC2CCO)cc1 (stereo unspecified)	12µM*	i	?	2%	4%	i
COc1cccc(CNCCSc2nnnn2-c2ccccc2)c1OC	?	i	23µM*	/	/	i
O=C(CN1C(=O)CCS(=O)(=O)c2ccccc21)Nc1ccccc1F	1%	i	1%	17%	2%	i
Cc1ccc(Cl)cc1Nc1sc(C(=O)c2ccc(F)cc2)c(N)c1S(C)(=O)=O	16µM*	i	?	/	/	?
COC(=O)Nc1nc2ccc(S(=O)c3ccccc3)cc2[nH]1 (stereo unspecified)	?	/	8.4µM*	/	/	/
COCCNC(=O)c1cnn(-c2ccc(C)cc2C)c1C1CCN(C(=O)OC(C)(C)C)CC1	?	i	?	/	/	i
CCC(C)NC(=O)C1(N2C(=O)c3ccccc3C2=O)CCCC1 (stereo unspecified)	-1%	i	2%	2%	7%	i
Cc1ccccc1S(=O)(=O)NC(=O)C1(C)CCN1C(=O)CC1CCCCC1 (stereo unspecified)	-16%	i	-4%	?	16%	i
O=C(c1cccc(Cl)c1)N1CCC(=O)N([C@H](COCc2ccccc2)Cc2ccccc2)CC1	?	i	18µM*	-16%	-30%	?
O=C(NCC1CCCO1)C(=O)NCC(c1ccco1)N1CCN(c2ccccc2F)CC1 (stereo unspecified)	-4%	i	?	8%	0%	i
Cn1c(=O)c2c(ncn2CC(=O)NC[C@H]2O[C@@H](n3cnc4c(N)ncnc43)[C@H](O)[C@@H]2O)n(C)c1=O	-28%	i	-3%	-1%	0%	i
O=C(CCOc1ccccc1F)N1CCN(c2ccccc2O)CC1	?	i	16µM*	-29%	-30%	i
CC(Oc1ccc(Br)cc1)C(=O)N(Cc1ccccc1)c1c(N)n(Cc2ccccc2)c(=O)[nH]c1=O (stereo unspecified)	23µM*	i	21µM*	-5%	-1%	i
COc1ccc2[nH]cc(/C=C/c3cc[n+](C)cc3)c2c1	?	i	5.2µM*	-7%	-2%	i
COc1ccc2cc(C(=O)C3CCCN(C(=O)/C=C/c4ccccn4)C3)ccc2c1 (stereo unspecified)	?	i	21µM*	-3%	-10%	?
Cc1cc(=O)[nH]c(SCC(=O)Nc2cccc(C(F)(F)F)c2)n1	?	i	?	-1%	-1%	i
